Experimental data as given in PubChem BioAssay.
Activity calls are given as the source filed them. No rule for the calls is given here.

These molecules were tested against Pantothenate synthetase (Mycobacterium tuberculosis (strain ATCC 25618 / H37Rv)) (UniProt P9WIL5) (assay: Coupled enzyme confirmation of inhibitors against recombinant Mtb PanC (AID 375;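 also: 0% = full reaction with vehicle and 100% = no enzyme background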)). Details: coupled enzyme assay; at 10 µM, active compounds read high.
Pantothenate synthetase (Mycobacterium tuberculosis (strain ATCC 25618 / H37Rv)), sequence (P9WIL5 whole entry, looked up): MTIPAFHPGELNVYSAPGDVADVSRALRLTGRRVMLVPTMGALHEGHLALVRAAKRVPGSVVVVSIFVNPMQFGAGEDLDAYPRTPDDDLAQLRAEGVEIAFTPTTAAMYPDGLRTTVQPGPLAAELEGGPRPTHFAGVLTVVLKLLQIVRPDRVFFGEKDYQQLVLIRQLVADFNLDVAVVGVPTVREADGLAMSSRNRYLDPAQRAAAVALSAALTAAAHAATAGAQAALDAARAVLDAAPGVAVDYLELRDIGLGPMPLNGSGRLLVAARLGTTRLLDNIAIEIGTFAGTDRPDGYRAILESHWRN
In the case of `Cc1ccc2cc(CN(CC(C)C)C(=O)C3CCCO3)c(=O)[nH]c2c1` (stereo not given), the inhibition is reported as 0% (inactive).
With `CCCc1cc(=O)oc2cc(C)cc(OC(=O)c3ccco3)c12` the inhibition was 0% (inactive).
With `O=C(c1ccncc1)N1CCN(C(=O)c2cccs2)CC1` the inhibition was 6% (inactive).
With `COc1ccccc1-n1c(=O)[nH]c2c(C(N)=O)nc(CC(C)C)nc21` the inhibition was 0% (inactive).
In the case of `O=c1[nH]c2cc3c(cc2cc1C(c1nnnn1Cc1ccccc1)N1CCCc2ccccc21)OCO3` (stereo not given), the inhibition is reported as 1% (inactive).
In the case of `Cc1[nH]n(C(N)=S)c(=O)c1C(c1ccccc1)C(C#N)C#N` (stereo not given), the inhibition is reported as 0% (inactive).
`CC(=O)Nc1ccc(S(=O)(=O)NCc2csc(-c3cccnc3)n2)cc1` was tested, and the inhibition was 0% (inactive).
For `N#Cc1c(N)nc2c(c1-c1ccncc1)CCCCC2`, the inhibition was 8% (inactive).
In the case of `CC1(C)Oc2ccc3ccc(=O)oc3c2C(N2CCCCC2)C1O` (stereo not given), the inhibition is reported as 0% (inactive).
In the case of `COc1ccc(-c2nsc(SCC(=O)Nc3cc(C)on3)n2)cc1`, the inhibition is reported as 0% (inactive).
For `Cc1occc1-c1nnc(SCC(=O)NCC2CCCO2)n1C` (stereo not given), the inhibition was 7% (inactive).
`CSc1ccccc1C(=O)NC1CC2CCC1C2` (stereo not given) was tested, and the inhibition was 0% (inactive).
With `Cc1ccc(-n2ncc3c(Nc4c(C)n(C)n(-c5ccccc5)c4=O)ncnc32)c(C)c1` the inhibition was 10% (inactive).
With `CCCCCCNC(=O)c1c(N)n(/N=C/c2ccco2)c2nc3ccccc3nc12` the inhibition was 5% (inactive).
In the case of `CC(=O)Nc1ccc(S(=O)(=O)N2CCN(Cc3ccncc3)CC2)cc1`, the inhibition is reported as 8% (inactive).
`CC(C)(C)n1ncc2c(=O)n(CC(=O)NCc3ccco3)cnc21` was tested, and the inhibition was 11% (inactive).
In the case of `CC(=O)Nc1ccc(S(=O)(=O)CCC#N)cc1`, the inhibition is reported as 5% (inactive).
For `CC(=O)OC(C(=O)NC1CCCCC1)c1ccncc1` (stereo not given), the inhibition was 10% (inactive).
`CCN(CC)CCNC(=O)C1CCN(S(=O)(=O)N2CCCCC2)CC1` was tested, and the inhibition was 0% (inactive).
`CN(C)CCNC(=O)c1ccc(COCC(F)(F)F)cc1` was tested, and the inhibition was 0% (inactive).
With `CCOc1ccc2nc(S(N)(=O)=O)sc2c1` the inhibition was 3% (inactive).
For `CCCOC(=O)C1C2C=CC3(CN(c4cccc(Cl)c4)C(=O)C13)O2` (stereo not given), the inhibition was 0% (inactive).
`O=C(C1CCCN(S(=O)(=O)c2cccnc2)C1)N1CCn2c1nc1ccccc12` (stereo not given) was tested, and the inhibition was 0% (inactive).
For `O=C(CSc1nc(-c2ccc(F)cc2)cs1)N1CCOCC1`, the inhibition was 0% (inactive).
With `CCCSc1nc(N)c(C#N)c(-c2ccc(C)cc2)c1C#N` the inhibition was 2% (inactive).
For `CCc1nn(CC(=O)NCCCN2CCc3ccccc3C2)c(=O)c2cc3sccc3n12`, the inhibition was 8% (inactive).
In the case of `COc1cc(-c2nc(-c3ccncc3)no2)cc(OC)c1OC`, the inhibition is reported as 2% (inactive).
For `COc1ccc2c(c1)[nH]c1c(=O)n(CC3CCCO3)cnc12` (stereo not given), the inhibition was 1% (inactive).
In the case of `CC(=O)N[C@@H](CS)C(=O)O`, the inhibition is reported as 0% (inactive).
`COC(=O)c1oc2ccc(OC)cc2c1N` was tested, and the inhibition was 5% (inactive).
`O=c1oc2ccccc2n1CCn1c2ccccc2c2nc3ccccc3nc21` was tested, and the inhibition was 0% (inactive).
For `COc1ccc(CNC(=O)c2ccc(CN3CCOCC3)cc2)cc1`, the inhibition was 8% (inactive).
In the case of `CCCc1ccc(C(C)NC(=O)c2cnccn2)cc1` (stereo not given), the inhibition is reported as 0% (inactive).
In the case of `COC(=O)c1ccccc1NC(=O)C1CCCCC1C(=O)O` (stereo not given), the inhibition is reported as 0% (inactive).
For `COC(=O)c1ccccc1NC(=O)c1noc2c1CCC2`, the inhibition was 0% (inactive).
With `CC(C)Cc1cc(C(=O)Nc2c(F)cc(F)cc2Br)no1` the inhibition was 0% (inactive).
`CC(=O)CC(=O)Nc1ccccc1NC(C)=O` was tested, and the inhibition was 3% (inactive).
With `CCOC(=O)CC(NS(=O)(=O)c1ccc(NC(C)=O)cc1)c1ccc(OCC)cc1` (stereo not given) the inhibition was 5% (inactive).
In the case of `COc1cc(C2N3CC4(C)CN2CC(C)(C3)C4)ccc1O` (stereo not given), the inhibition is reported as 0% (inactive).
For `COc1ccccc1C(=O)Nc1ccc(N2CCN(S(C)(=O)=O)CC2)cc1`, the inhibition was 0% (inactive).
